Assay outcomes from PubChem.
FEN1 inh: human FEN1 inhibition | Recombinant FEN1 flap cleavage, fluorescence, 15 min | Potency, µM (top dose mostly 114 µM), for the others: at the top dose activity change, negative = inhibition, hits mostly inhibitors | actives 0.35% (n = 390,000) | AID 588795; note: potency is the fitted concentration of half-maximal effect; nearly all actives have a fitted effect of over 65% in size
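Potency values derive from four-parameter Hill fits of normalized qHTS data. The reaction used 10 nM FEN1 preincubated 15 min at room temperature with compound, then 50 nM DNA substrate, read at 0 and 15 min.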
APEX1 inh: blocks human APE1 abasic DNA cleavage; actives 0.35% (n = 350,000); Potency, µM (titrated, usually from 65.8 µM), without a hit: top-dose activity change, negative = inhibition, actives largely listed as inhibitors; P27695; recombinant APE1, TAMRA/BHQ-2 abasic DNA cleavage fluorescence;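 note: potency is the fitted concentration of half-maximal effect; plate controls were vehicle for no effect and reference inhibitor for full effect; nearly all actives have a fitted effect of over 55% in size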
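Readout is kinetic fluorescence (ex 525, em 598 nm) from cleavage of 50 nM TAMRA/BHQ-2 THF abasic duplex by 0.75 nM APE1, compound added 15 min beforehand at RT.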
PI5P4K alpha inh: inhibitors of human PI5P4K alpha; P48426; AID 652105; max response, %; PI5P4Kalpha enzyme, ADP-Glo luminescence, 60 min; active compounds read low; actives 1.2% (n = 330,000); active = max response of -50% or lower; inconclusive = between -30% and -50%; inactive = -30% or higher; note: value at the top dose of about 77 µM
Target sequence (P48426 whole entry, looked up): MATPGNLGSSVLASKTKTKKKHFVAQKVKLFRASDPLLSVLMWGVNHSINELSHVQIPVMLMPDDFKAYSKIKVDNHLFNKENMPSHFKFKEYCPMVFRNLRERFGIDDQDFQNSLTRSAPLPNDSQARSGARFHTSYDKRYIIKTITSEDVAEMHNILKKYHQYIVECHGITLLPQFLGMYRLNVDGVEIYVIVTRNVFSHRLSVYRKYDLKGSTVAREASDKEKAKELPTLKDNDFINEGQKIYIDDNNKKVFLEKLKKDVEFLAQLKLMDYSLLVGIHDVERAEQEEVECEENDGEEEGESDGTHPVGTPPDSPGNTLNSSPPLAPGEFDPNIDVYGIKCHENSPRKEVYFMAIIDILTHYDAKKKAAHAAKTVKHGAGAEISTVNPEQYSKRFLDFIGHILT
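PI5P4Kalpha ADP-Glo assay; 5 microM ATP final; 60 min RT reaction; HEPES pH 7.4/EGTA/CHAPS, 5% DMSO; controls lacking substrate or enzyme; luminescent end-point.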
BLM inh: Bloom syndrome helicase (human) inhibition. AID 2528. actives 0.2% (n = 350,000). P54132. recombinant BLM DNA unwinding, fluorescence dequenching. Potency, µM (highest dose often 56.1 µM), without a hit: at the top dose activity change, negative = inhibition, most hits filed as inhibitors;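 note: potency is the fitted concentration of half-maximal effect; plate controls were vehicle for no effect and no enzyme for full effect; nearly all actives have a fitted effect of over 35% in size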
GCN5L2 inh: inhibitors of human GCN5L2 histone acetyltransferase | actives 0.21% (n = 390,000) | Q92830 | Potency, µM (titrated, usually from 58.9 µM), for the others: at the highest dose activity change, negative = inhibition, hits mostly inhibitors | AID 504327 | GCN5L2 HAT assay, ThioGlo1 CoA-SH fluorescence; note: potency is the fitted concentration of half-maximal effect
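qHTS, 1536-well. 20nM enzyme, pH 7.5 HEPES/EDTA/Tween-20 buffer; 15 min compound preinc., RT. Start: 75uM H3(1-25), 70uM AcCoA, 50uM ThioGlo1. Read Ex340/Em540 at t=0 (autofluorescence flag) and t=20 min.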
RECQ1 inh: blocks DNA unwinding by human RECQ1; RECQ1 DNA unwinding, red fluorescence kinetic read; Potency, µM (titrated, usually from 57.3 µM), for inactives: at the top dose activity, negative = inhibition, most hits filed as inhibitors; actives 0.54% (n = 240,000); AID 2549;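 note: potency is the fitted concentration of half-maximal effect; plate controls were vehicle for no effect and no enzyme for full effect; nearly all actives have a fitted effect of over 30% in size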
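50 nM RECQ1T1 preincubated 15 min with compound in Tris pH 8.0 buffer with MgCl2, DTT, Tween-20 and 2.5 ug/ml poly(dI-dC); started with 200 nM TAMRA/BHQ-2 forked duplex and 2 mM ATP. Unwinding read as fluorescence (525/598 nm), two reads 2 h apart.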
An asterisk follows results filed as active; i = inactive; ? = inconclusive; . = not tested or not shown; ! = a repeat was not active. Rows were chosen to be rich in hits. Some 1.5% of all compounds tested hit in one or more screens of this group. Unless noted, calls come from the whole dose curve; as a rule, active = well fitted curve in the direction sought with a large enough effect; inconclusive = small, poorly fitted or top-dose-only effect, or another doubt; inactive = no such curve, though single readings can be large; an effect the other way counts as inactive or inconclusive. Unless noted, % is set by controls: 0 for no effect and ±100 for the full control effect.

SMILES	FEN1 inh	APEX1 inh	PI5P4K alpha inh	BLM inh	GCN5L2 inh	RECQ1 inh
CC(Cl)CCl (configuration not stated)	.	-4%	.	.	.	4%
ClCBr	.	12%	.	.	.	-3%
Nc1ccc([N+](=O)[O-])cc1[N+](=O)[O-]	.	-2%	.	.	.	-5%
CCN1C(=O)C(=C/C=C/c2ccco2)C(=O)N(CC)C1=S	22µM*	?	-97*	11%	-8%	-22%
CCCOC(=O)Nc1ccc([As](=O)(O)O)cc1NC(=O)OCCC	15%	3%	-1	-4%	3%	1%
Cn1cccc1/C=C1\C(=O)NC(=O)N(CCC2=CCCCC2)C1=O	-14%	-7%	-21	-2%	40%	40µM*
[O]=[Cr](=[O])([OH])[O][Cr](=[O])(=[O])[OH]	.	25µM*!	.	1µM*	?	13µM*
CC(=O)NCC(N)C(=O)c1ccc(Cl)c(Cl)c1 (configuration not stated)	-6%	.	.	.	.	.
S=C=Nc1cccc2ccccc12	.	2%	.	.	.	12%
C=C[C@H]1CN2CC[C@H]1C[C@H]2[C@H](OC(=O)OCC)c1ccnc2ccc(OC)cc12	.	-2%	.	.	.	.
NC(=O)CI	.	0%	.	.	10µM*	?
c1ccc(CCN2CCCCC2)cc1	3%	.	.	.	.	.
Cc1cc(C)cc(OCCOc2cccc(C=C3C(=O)NC(=O)NC3=O)c2)c1	?	17%	-51*	-7%	-9%	.
O=C1OC2(c3cc(Br)c(O)cc3Oc3c2cc(Br)c(O)[c]3[Hg])c2ccccc21 (configuration not stated)	.	13µM*	.	.	.	.
Cc1ccc(/C=C2\C(=O)NC(=O)N(CC3CCCO3)C2=O)s1 (configuration not stated)	?	?	?	-6%	-3%	2%
Cc1cc(=O)oc2cc3c(cc12)CCCN3	16%	-9%	-1	1%	22µM*	.
Cc1ccc(/C=C2\C(=O)NC(=S)N(c3ccccc3F)C2=O)s1	?	3%	-111*	-6%	1%	-1%
COc1cc(C=C2C(=O)NC(=O)NC2=O)ccc1OCc1ccc([N+](=O)[O-])cc1	-8%	-7%	?	3%	-10%	0%
CCOP(=S)(OCC)OCCSCC	.	-2%	.	0%	0%	-12%
O=C1C[C@@H]2OCC=C3CN4CC[C@]56c7ccccc7N1[C@H]5[C@H]2[C@H]3C[C@H]46	.	1%	.	.	.	.
CCCCC/C=C\C[C@@H](/C=C/C=C\C/C=C\CCCC(=O)O)OO	.	?	.	-2%	13%	12%
C[CH2][Hg][S]c1ccccc1C(=O)O	22µM*	20%	22	-9%	?	17%
Cc1ccc(N2C(=O)/C(=C/c3ccc(CN(CCC#N)S(C)(=O)=O)o3)C(=O)NC2=S)cc1	35µM*	?	-71*	-6%	-29%	?
CCCCC/C=C\C/C=C\C/C=C\C/C=C\CCCC(=O)NCCCl	.	?	.	-10%	0%	-13%
CC(C)C[C@H](CN)CC(=O)O	.	12%	.	.	.	.
OC[P+](CO)(CO)CO	.	4%	.	.	.	-2%
